# Records with an inconclusive call do not appear. A call without a number means that no potency is given here. A number with no mark means an inactive call. Calls of active or inactive are those of the source. Unless noted, calls come from the whole dose curve; as a rule, active = well fitted curve in the direction sought with a large enough effect in the repeat runs; inconclusive = weak or mixed curves; inactive = no such curve, though single readings can be large; an effect the other way counts as inactive or inconclusive.
# Experiments:
# [1] = qHTS assay to identify small molecule antagonists of the peroxisome proliferator-activated receptor delta (PPARd) signaling pathway - cell viability counter screen (AID 743213); note: nearly all actives have a fitted effect of over 50% in size; note: potency is the fitted concentration of half-maximal effect
# How it was run: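 HEK293H PPARd UAS-bla cells, 5 h pre-incubation, compound + L165041 300 nM final, 17 h 37 C; B/G FRET substrate 2 h RT; then CellTiter-Glo 30 min RT, luminescence.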
# [2] = qHTS assay to identify small molecule agonists of the farnesoid-X-receptor (FXR) signaling pathway - cell viability counter screen (AID 743218); note: nearly all actives have a fitted effect of over 45% in size; note: potency is the fitted concentration of half-maximal effect
# How it was run: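 FXR-UAS-bla HEK 293T cells, plated 5 h at 37 C, were exposed to compounds for 16 h at 37 C. CellTiter-Glo was then added to the same wells as the bla readout; luminescence read after 30 min at room temperature.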
# [3] = target: Bile acid receptor (Homo sapiens) (UniProt Q96RI1); assay: qHTS assay to identify small molecule agonists of the farnesoid-X-receptor (FXR) signaling pathway (AID 743220; active = well fitted activation curve with a large enough effect in the signal ratio in the repeat runs, not every such curve was filed as active; the % refers to the signal ratio)
# Chain of Bile acid receptor (Homo sapiens) (Q96RI1 whole entry, looked up): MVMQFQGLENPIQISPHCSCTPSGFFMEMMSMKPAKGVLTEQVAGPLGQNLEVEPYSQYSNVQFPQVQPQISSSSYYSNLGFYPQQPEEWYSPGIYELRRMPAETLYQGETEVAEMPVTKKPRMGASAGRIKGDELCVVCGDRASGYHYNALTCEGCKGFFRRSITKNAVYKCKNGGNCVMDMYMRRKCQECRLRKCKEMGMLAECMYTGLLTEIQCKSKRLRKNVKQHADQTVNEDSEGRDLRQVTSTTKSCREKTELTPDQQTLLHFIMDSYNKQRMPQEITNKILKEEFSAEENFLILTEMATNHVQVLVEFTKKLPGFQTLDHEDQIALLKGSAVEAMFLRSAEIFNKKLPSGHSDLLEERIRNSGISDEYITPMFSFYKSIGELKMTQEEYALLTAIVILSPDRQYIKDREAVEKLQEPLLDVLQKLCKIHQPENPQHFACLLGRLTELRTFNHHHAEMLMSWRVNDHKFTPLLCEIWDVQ
# How it was run: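 Beta-lactamase reporter under UAS control in GeneBLAzer FXR HEK 293T cells (5000/well) measured with LiveBLAzer FRET substrate after 2 h at room temperature. Compound exposure lasted 16 h at 37C.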
# [4] = qHTS assay to identify small molecule antagonists of the farnesoid-X-receptor (FXR) signaling pathway - cell viability counter screen (AID 743221; active = well fitted cell-killing curve with a large enough effect in the repeat runs, not every such curve was filed as active; note: nearly all actives have a fitted effect of over 50% in size; note: potency is the fitted concentration of half-maximal effect)
# How it was run: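 GeneBLAzer FXR-UAS-bla HEK 293T cells, compound plus chenodeoxycholic acid (50 uM final), 16 h at 37 C. CellTiter-Glo added to the same wells after the beta-lactamase read; luminescence read after 30 min at room temperature as viability.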
# [5] = qHTS assay to identify small molecule antagonists of the vitamin D receptor (VDR) signaling pathway - cell viability counter screen (AID 743225); note: nearly all actives have a fitted effect of over 50% in size; note: potency is the fitted concentration of half-maximal effect
# How it was run: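 VDR-UAS-bla HEK 293T cells were plated and incubated 4 h at 37C, then dosed with compound plus 3 nM (final) 1-alpha,25-dihydroxyvitamin D3 for 16 h. After the 2 h beta-lactamase read, viability in the same wells was read as CellTiter-Glo luminescence after 30 min at room temperature.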
# [6] = qHTS assay to identify small molecule antagonists of the retinoid-related orphan receptor gamma (ROR-gamma) signaling pathway - cell viability counter screen (AID 1159520); note: nearly all actives have a fitted effect of over 50% in size
# How it was run: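 Tet-on ROR gamma CHO cells were given compounds for 2 hr, then doxycycline hyclate at 1 uM final, and incubated 16 hr at 37 C. Viability was measured as ATP content by CellTiter-Glo luminescence.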
# [7] = qHTS assay to identify small molecule agonists of the AP-1 signaling pathway - cell viability counter screen (AID 1159525; calls by dose curve; note: nearly all actives have a fitted effect of over 55% in size; note: potency is the fitted concentration of half-maximal effect)
# How it was run: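 AP-1-bla ME-180 cells in Opti-MEM with 0.5% dialyzed FBS, compound exposure 5 h at 37 C in 15-point titration. Viability read in the same wells as ATP content by CellTiter-Glo luminescence, normalised to tetra-n-octylammonium bromide and DMSO controls.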
# [8] = qHTS assay to identify small molecule agonists of the RXR signaling pathway - cell viability counter screen (AID 1159529); note: nearly all actives have a fitted effect of over 50% in size; note: potency is the fitted concentration of half-maximal effect
# How it was run: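 RXR-alpha-UAS-bla HEK 293T cells in medium with 2% charcoal-stripped FBS were pre-incubated 5 hr, then compound-treated 16 hr at 37 C. Viability was read by CellTiter-Glo luminescence in the same wells as the beta-lactamase assay, with tetraoctyl ammonium bromide as positive control.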
# [9] = qHTS assay to identify small molecule antagonists of the retinoid acid receptor (RAR) signaling pathway - cell viability counter screen (AID 1159551); note: nearly all actives have a fitted effect of over 35% in size
# How it was run: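 C3RL4 cells were seeded overnight at 37 C, then treated with compounds plus 1 uM (final) retinol for 6 h at 37 C. Viability was read as ATP by CellTiter-Glo luminescence after 30 min at room temperature.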
# [10] = qHTS assay to identify small molecule antagonists of the retinoic acid receptor (RAR) signaling pathway (AID 1159552; note: nearly all actives have a fitted effect of over 50% in size; note: potency is the fitted concentration of half-maximal effect)
# How it was run: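 Retinol signaling pathway inhibitors screened in C3RL4 RARE-luciferase reporter cells seeded overnight at 37 C, then compounds added with 1 uM (final) retinol as pathway substrate. After 6 hr at 37 C, luciferase luminescence read after 30 min at room temperature.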
# [11] = qHTS assay to identify small molecule agonists of the AP-1 signaling pathway (AID 1159526; calls by dose curve)
# [12] = target: Retinoic acid receptor RXR-alpha (Homo sapiens) (UniProt P19793); assay: qHTS assay to identify small molecule agonists of the RXR signaling pathway (AID 1159527; calls by dose curve; note: nearly all actives have a fitted effect of over 35% in size)
# Chain of Retinoic acid receptor RXR-alpha (Homo sapiens) (P19793 whole entry, looked up): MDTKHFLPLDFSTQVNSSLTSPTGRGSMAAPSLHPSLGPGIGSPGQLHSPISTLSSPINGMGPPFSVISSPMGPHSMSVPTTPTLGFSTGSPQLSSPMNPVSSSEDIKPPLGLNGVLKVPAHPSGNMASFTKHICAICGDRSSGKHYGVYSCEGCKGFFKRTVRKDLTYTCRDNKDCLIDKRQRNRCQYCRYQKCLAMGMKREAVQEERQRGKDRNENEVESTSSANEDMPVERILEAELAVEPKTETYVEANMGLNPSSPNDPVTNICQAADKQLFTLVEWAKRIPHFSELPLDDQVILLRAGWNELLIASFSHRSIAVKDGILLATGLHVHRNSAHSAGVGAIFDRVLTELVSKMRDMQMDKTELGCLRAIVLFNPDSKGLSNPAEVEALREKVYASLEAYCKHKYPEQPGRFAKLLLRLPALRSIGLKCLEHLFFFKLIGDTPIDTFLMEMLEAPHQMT
# How it was run: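 GeneBLAzer RXR-alpha-UAS-bla HEK 293T cells in 2% charcoal-stripped FBS medium were exposed to compounds for 16 hr at 37 C in agonist mode. Beta-lactamase reporter read as 460/530 nm FRET ratio after 2 hr substrate loading.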
# [13] = qHTS assay to identify small molecule antagonists of the estrogen related receptor (ERR) signaling pathway - cell viability counter screen (AID 1224818);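 note: series mostly up to about 46 µM; viability measured after 17.5 h of compound exposure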
# How it was run: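 ERR reporter cells plated 6 h at 37 C/5% CO2, then compounds in DMSO pin-transferred and incubated 17.5 h at 37 C. Viability read as CellTiter-Fluor fluorescence after 30 min at 37 C.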
# [14] = qHTS assay to identify small molecule agonists of the vitamin D receptor (VDR) signaling pathway - cell viability counter screen (AID 743224); note: nearly all actives have a fitted effect of over 50% in size; note: potency is the fitted concentration of half-maximal effect
# How it was run: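 VDR-bla cells were preincubated 4 h at 37C/5% CO2, then exposed to compounds for 16 h. After the 2 h room-temperature bla FRET read, CellTiter-Glo was added to the same wells and luminescence read after 30 min.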
# [15] = target: Peroxisome proliferator-activated receptor delta (Homo sapiens) (UniProt Q03181); assay: qHTS assay to identify small molecule antagonists of the peroxisome proliferator-activated receptor delta (PPARd) signaling pathway (AID 743215; active = well fitted inhibition curve with a large enough effect in the signal ratio in the repeat runs, not every such curve was filed as active; the % refers to the signal ratio;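 note: cells stimulated with agonist L165041 at 300 nM final during compound exposure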; note: potency is the fitted concentration of half-maximal effect)
# Chain of Peroxisome proliferator-activated receptor delta (Homo sapiens) (Q03181 whole entry, looked up): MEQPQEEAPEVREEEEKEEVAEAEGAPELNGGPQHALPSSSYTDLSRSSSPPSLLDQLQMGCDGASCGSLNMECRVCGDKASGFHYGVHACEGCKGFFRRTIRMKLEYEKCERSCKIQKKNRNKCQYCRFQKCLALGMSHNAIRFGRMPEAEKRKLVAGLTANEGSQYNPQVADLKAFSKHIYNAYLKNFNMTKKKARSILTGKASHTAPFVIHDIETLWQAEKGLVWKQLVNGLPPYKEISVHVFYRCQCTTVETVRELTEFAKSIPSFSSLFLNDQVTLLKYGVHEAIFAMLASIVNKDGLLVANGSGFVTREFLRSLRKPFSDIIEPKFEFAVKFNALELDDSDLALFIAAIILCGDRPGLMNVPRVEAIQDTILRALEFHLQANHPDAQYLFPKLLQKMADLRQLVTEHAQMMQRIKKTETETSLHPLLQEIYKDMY
# How it was run: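 PPARd UAS-bla HEK293H cells were pre-incubated 5 h at 37 C, then given test compounds in DMSO plus agonist L165041 (300 nM final). After 17 h at 37 C, beta-lactamase FRET substrate was added; fluorescence read after 2 h at room temperature.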
# [16] = target: Vitamin D3 receptor (Homo sapiens) (UniProt P11473); assay: qHTS assay to identify small molecule agonists of the vitamin D receptor (VDR) signaling pathway (AID 743222; calls by dose curve)
# Chain of Vitamin D3 receptor (Homo sapiens) (P11473 whole entry, looked up): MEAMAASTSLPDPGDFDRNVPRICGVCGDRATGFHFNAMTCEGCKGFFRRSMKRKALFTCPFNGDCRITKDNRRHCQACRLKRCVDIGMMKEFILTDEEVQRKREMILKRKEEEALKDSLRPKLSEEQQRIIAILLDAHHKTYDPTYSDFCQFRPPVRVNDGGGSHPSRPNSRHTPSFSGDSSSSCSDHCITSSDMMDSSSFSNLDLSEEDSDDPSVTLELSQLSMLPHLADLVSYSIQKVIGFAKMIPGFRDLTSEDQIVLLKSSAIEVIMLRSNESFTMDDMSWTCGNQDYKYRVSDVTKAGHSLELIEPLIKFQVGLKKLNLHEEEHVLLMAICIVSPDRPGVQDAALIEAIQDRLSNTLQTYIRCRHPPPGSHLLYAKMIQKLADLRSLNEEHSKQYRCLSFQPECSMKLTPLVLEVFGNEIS
# How it was run: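 VDR-bla cells were plated 4 h at 37C/5% CO2, then exposed to compounds in DMSO for 16 h. After LiveBLAzer B/G FRET substrate addition and 2 h at room temperature, beta-lactamase reporter fluorescence was read.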
# [17] = target: Vitamin D3 receptor (Homo sapiens) (UniProt P11473); assay: qHTS assay to identify small molecule antagonists of the vitamin D receptor (VDR) signaling pathway (AID 743223; active = well fitted inhibition curve with a large enough effect in the signal ratio in the repeat runs, not every such curve was filed as active; the % refers to the signal ratio)
# How it was run: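 VDR-bla cells were treated with compound plus 3 nM final 1alpha,25-dihydroxyvitamin D3 for 16 h at 37C. Beta-lactamase reporter read by B/G FRET substrate fluorescence after 2 h at room temperature. qHTS format.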
# [18] = target: Nuclear receptor ROR-gamma (Homo sapiens) (UniProt P51449); assay: qHTS assay to identify small molecule antagonists of the retinoid-related orphan receptor gamma (ROR-gamma) signaling pathway (AID 1159521; note: nearly all actives have a fitted effect of over 50% in size; note: potency is the fitted concentration of half-maximal effect)
# How it was run: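 Tet-on ROR-gamma CHO cells with ROR response element-luciferase reporter; compounds added 2 hr before 1 uM doxycycline induction, then 16 hr at 37 C. Antagonism scored as decreased ONE-Glo luminescence.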
# [19] = qHTS assay to identify small molecule agonists of the retinoic acid receptor (RAR) signaling pathway (AID 1159553); note: potency is the fitted concentration of half-maximal effect
# How it was run: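 C3RL4 cells carrying a RARE luciferase reporter were plated overnight at 37 C, then exposed to compounds in DMSO for 6 hr at 37 C and 5% CO2. Luminescence was read 30 min after luciferase reagent addition at room temperature.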
# [20] = target: Bile acid receptor (Homo sapiens) (UniProt Q96RI1); assay: qHTS assay to identify small molecule antagonists of the farnesoid-X-receptor (FXR) signaling pathway (AID 743217; active = well fitted inhibition curve with a large enough effect in the signal ratio in the repeat runs, not every such curve was filed as active; the % refers to the signal ratio; note: potency is the fitted concentration of half-maximal effect)
# How it was run: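 FXR-UAS-bla HEK 293T cells pre-incubated 5 h at 37 °C, then exposed to compounds with chenodeoxycholic acid (50 uM final) for 16 h at 37 °C. Beta-lactamase reporter read by LiveBLAzer B/G FRET substrate fluorescence after 2 h at room temperature.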
structure (smiles),measurement,setting,value
CN1CCN(CCCN2c3ccccc3Sc3ccc(C(F)(F)F)cc32)CC1,Potency,[1],26.6 µM (active)
same,Potency,[2],26.6 µM (active)
same,outcome,[3],inactive
same,Potency,[4],26.6 µM (active)
same,Potency,[5],23.9 µM (active)
same,Potency,[6],inactive
same,Potency,[7],inactive
same,Potency,[8],21.3 µM (active)
same,Potency,[9],inactive
same,Potency,[10],23.7 µM (active)
CCOC(=O)OC(=O)OCC,Potency,[6],inactive
same,Potency,[7],inactive
same,Potency,[11],inactive
same,Potency,[12],inactive
same,Potency,[8],inactive
same,Potency,[9],inactive
same,Potency,[10],inactive
OC[C@H]1O[C@@H](n2cnc3cncnc32)[C@H](O)[C@@H]1O,Potency,[13],inactive
CC1CNCCN1S(=O)(=O)c1cccc2cnccc12 (stereo unspecified),Potency,[13],inactive
CCOc1ccc([N+](=O)[O-])cc1,Potency,[1],44.3 µM (active)
same,Potency,[14],49.7 µM (active)
same,Potency,[5],22.2 µM (active)
same,Potency,[7],49.7 µM (active)
same,Potency,[8],49.7 µM (active)
same,Potency,[10],inactive
CCC(C)(C)c1ccc(CC(C)CN2C[C@@H](C)O[C@@H](C)C2)cc1 (stereo partly specified),Potency,[1],inactive
same,Potency,[15],inactive
same,Potency,[2],inactive
same,Potency,[4],inactive
same,outcome,[16],inactive
same,Potency,[17],inactive
same,Potency,[18],inactive
same,Potency,[8],12 µM (active)
same,Potency,[10],inactive
CC(Cc1ccc(O)c(O)c1)C(C)Cc1ccc(O)c(O)c1 (stereo unspecified),Potency,[1],inactive
same,Potency,[2],inactive
same,outcome,[3],inactive
same,Potency,[4],inactive
same,outcome,[16],inactive
same,Potency,[14],inactive
same,Potency,[5],inactive
same,Potency,[18],6.86 µM (active)
same,Potency,[7],inactive
same,Potency,[12],inactive
same,Potency,[10],inactive
same,Potency,[19],inactive
Nc1ncnc2n[nH]c(Nc3ccc(F)cc3)c12,Potency,[13],inactive
Cc1cc(C)c(O)c(C(C)(C)C)c1,Potency,[18],inactive
same,Potency,[7],inactive
same,Potency,[12],inactive
same,Potency,[10],inactive
COc1cccc(-c2ccc(/C=C\CN3CCCCCC3)cc2Cl)c1,Potency,[15],inactive
same,Potency,[20],inactive
same,outcome,[3],inactive
same,outcome,[16],inactive
same,Potency,[8],43.4 µM (active)
Cc1cccc(-c2[nH]ncc2-c2ccc3ncccc3n2)n1,Potency,[13],inactive
O=C1Cc2ccccc2C1,Potency,[10],inactive
NCCCC(=O)O,Potency,[13],inactive
CCCCS(=N)(=O)CC[C@H](N)C(=O)O (stereo partly specified),Potency,[13],inactive
CCCC(=O)c1cc(O)c(O)cc1O,Potency,[7],inactive
same,Potency,[8],inactive
same,Potency,[13],inactive
Oc1cc(O)cc(/C=C/c2ccc(O)c(O)c2)c1,Potency,[13],inactive
CCCOC(=O)c1ccc(O)cc1,Potency,[18],inactive
same,Potency,[7],inactive
same,Potency,[11],inactive
same,Potency,[10],inactive
same,Potency,[19],54.5 µM (active)
same,Potency,[13],inactive
CN[C@H]1CC[C@@H](c2ccc(Cl)c(Cl)c2)c2ccc(S(N)(=O)=O)cc21,Potency,[1],12.3 µM (active)
same,Potency,[15],34.7 µM (active)
same,Potency,[20],49 µM (active)
same,Potency,[2],13.8 µM (active)
same,Potency,[4],24.5 µM (active)
same,outcome,[16],inactive
same,Potency,[14],17.4 µM (active)
same,Potency,[5],21.9 µM (active)
same,Potency,[18],54.5 µM (active)
same,Potency,[7],inactive
same,Potency,[8],27.5 µM (active)
same,Potency,[9],inactive
O=C(O)c1cc(=O)c2c(Cl)cc(Cl)cc2[nH]1,Potency,[13],inactive
c1ccc(-c2ccc(C(c3ccccc3)n3ccnc3)cc2)cc1 (stereo unspecified),Potency,[15],26.6 µM (active)
same,outcome,[16],inactive
same,Potency,[17],inactive
same,Potency,[5],inactive
same,Potency,[18],15 µM (active)
same,Potency,[7],inactive
same,Potency,[8],inactive
same,Potency,[10],inactive
